# According to PubChem BioAssay AID1159606 (Sanford-Burnham Center for Chemical Genomics, 2016):
# About 7,300 (2%) of roughly 360,000 compounds were called active. For the sample, actives were picked, then their nearest neighbours and some compounds at random. A number with no mark means an inactive call. No stated cut-off is given here; in the data, active means inhibition above about 50%; inactive means the rest.
# Test: inhibitors of TWEAK-Fn14 signaling, primary screen, luciferase reporter cells, uHTS (AID 1159606)
# Conditions: TWEAK-stimulated Fn14 reporter cells, luciferase luminescence, 8 h; at 10 µM; active compounds read high
row,Compound,inhibition
1,COC(=O)c1ccc2nc(-c3ccccc3)c(Cc3ccc(OC)cc3C)n2c1,-3.6%
2,OCCCNc1nccc(-c2cc(Nc3cccc(Cl)c3)ncn2)n1,97.3% (active)
3,Cc1ccc(NC(=O)c2cccc(S(=O)(=O)N3CCCc4ccccc43)c2)nc1,58.7% (active)
4,Cc1cc(C)n2c(NCc3ccccc3)c(CC(C)C)nc2n1,-7.32%
5,O=C(c1ccccc1)N1CCN(C(=O)c2cc3nc(-c4ccccc4)cc(C(F)(F)F)n3n2)CC1,12%
6,C[C@@H]1CN([C@@H](C)CO)C(=O)CCCn2nncc2CO[C@H]1CN(C)C(=O)Nc1ccc(C(F)(F)F)cc1,106% (active)
7,COc1ccc(OC)c(-c2csc(NC(=O)C3=NNC(=O)CC3)n2)c1,-2.91%
8,COc1ccc(OC)c(/C(C)=N\NC(=O)c2cc3cc(Cl)ccc3n2C)c1,5.37%
9,CCCCC(O)C1=C[N+](=O)CC=C1 (stereo unspecified),39.5%
10,O=C(COC(=O)c1ccco1)Nc1ccc(Cl)cn1,-3.57%
11,CCCOc1ccc(F)cc1-c1cc(C(=O)Nc2ccc(F)c(Cl)c2)[nH]n1,76.2% (active)
12,CC1CCCCC1NC(=O)CN1CCC(O)(c2ccc3c(c2)OCO3)CC1 (stereo unspecified),3.52%
13,O=C(CSc1cccc2cccnc12)N/N=C/c1cccnc1,73.4% (active)
14,CC(=O)c1c(C)oc2ccc(NS(=O)(=O)c3ccc(C(=O)O)cc3)cc12,3.85%
15,Oc1cccc2ccc(/C=C/c3ccc(Br)s3)nc12,57.6% (active)
16,O=C(COC(=O)c1ccc(NS(=O)(=O)c2cccs2)cc1O)Nc1ccc(F)cc1,1.2%
17,Cc1c(NC(=O)C(C)OC(=O)c2ccccc2O)c(=O)n(-c2ccccc2)n1C (stereo unspecified),2.88%
18,CCNC(=S)Nc1ccc2c(c1)c(=O)n(C)n2Cc1ccc(Cl)cc1,10.2%
19,COc1ccc2cc(C(=O)NCC3CCCO3)[nH]c2c1 (stereo unspecified),-11.1%
20,CCCSc1nc2c(c(=O)n(C)c(=O)n2C)n1Cc1ccc(C)cc1,68.3% (active)
21,O=C(Cn1c(NCCO)nc2ccccc21)c1ccc(Cl)cc1Cl,22.5%
22,COCCNc1nc(NCc2ccc(NC(C)=O)cc2)c2sccc2n1,-3.75%
23,CCCCC(CC)C(=O)Nc1ccc(Cl)cn1 (stereo unspecified),-8.67%

row,Compound,inhibition
1,COc1ccc(N(CC(=O)Nc2ccc(C)cc2C)S(=O)(=O)c2ccccc2[N+](=O)[O-])c(OC)c1,0.97%
2,O=C(CN(C(=O)c1csnn1)c1cccc(F)c1)NCc1ccc(F)cc1,0.95%
3,COc1cc(-c2nnc(Cn3cc(C(F)(F)F)ccc3=O)o2)cc(OC)c1OC,-25.3%
4,CC1(C(=O)Nc2cccc3cccnc23)CCN1C(=O)CCC1CCCC1 (stereo unspecified),8.06%
5,COCCCNC(=O)CC1C[C@H](C(=O)N2CCCCC2)[C@@]2(CCc3ccccc3)c3[nH]c4ccccc4c3CCN2C1=O (stereo partly specified),17.5%
6,O=C(O)c1ccc(/C=C2\SC(=S)N(NC(=O)c3ccc(Br)cc3)C2=O)cc1,2.06%
7,N/C(=N\OC(=O)CCC1CCCCC1)c1ccccn1,18.4%
8,COc1cccc2cc(C(=O)N3CCN(C(=O)c4ccccc4)CC3)c(=O)oc12,11.9%
9,S=c1[nH]nc(-c2ccco2)n1/N=C/c1ccc(Br)s1,-5.12%
10,Clc1cccc(Cc2c(-c3cccc(Cl)c3)nc3ccc(Cl)cn23)c1,-8.97%
11,Cc1cc(C(=O)COc2ccccc2Cl)c(C)n1C1CC1,-10.6%
12,COc1cc(NC(=S)N2CCCC(C)C2)c(OC)cc1Cl (stereo unspecified),12.8%
13,C=CCC[C@@H](CCCCC)OC(=O)/C=C/[C@@H](O)[C@H](O)C[C@H](O)CC=C,2.81%
14,Cc1ccc(OCCCC(=O)N2CCOCC2)c(C)c1,-41.6%
15,Cc1cc(CNC(=O)C2CCC(=O)N(CCc3ccc(Cl)cc3)C2)no1 (stereo unspecified),0.87%
16,Cc1ccc(NC(=O)Nc2ccc3oc(C)nc3c2)cc1,-4.94%
17,COc1ccc(CNC(=O)C[C@H]2C[C@H](C(=O)N3CCOCC3)[C@@]3(CCC4CCCC4)c4[nH]c5ccc(Cl)cc5c4CCN3C2=O)cc1OC,60.6% (active)
18,CCCOc1ccc(C(=O)C(CCC(CNCC)C(=O)c2ccc(OCCC)cc2)CNCC)cc1 (stereo unspecified),103% (active)
19,C=CCn1c(SCc2nnc(-c3ccccc3)o2)nnc1C(O)c1ccccc1 (stereo unspecified),-3.86%
20,O=c1oc2ccccc2cc1-c1cn(-c2ccccc2)c(=S)[nH]1,107% (active)
21,CCOC(=O)C1CCCN(C(=O)C2CCN(S(=O)(=O)c3ccc(Cl)c(C(F)(F)F)c3)CC2)C1 (stereo unspecified),-2.02%
22,COC(=O)C(Cc1c[nH]c2ccccc12)NC(=O)CCNC(=O)c1ccco1 (stereo unspecified),-24.2%
23,COc1ccc(C(=O)Nc2nc(-c3ccc(S(=O)(=O)N4CCOCC4)cc3)cs2)cc1,93.7% (active)

row,Compound,inhibition
1,CC(=O)Nc1ccc(NC(=O)C(C)OC(=O)c2ccccc2C(=O)c2ccc(Cl)c([N+](=O)[O-])c2)cc1 (stereo unspecified),95.7% (active)
2,COc1ccc(S(=O)(=O)N2CCCCC2)cc1C(=O)NC1CCS(=O)(=O)C1 (stereo unspecified),4.36%
3,Cc1cccc(NC(=S)NCCc2ccc(Cl)cc2)c1C,72% (active)
4,O=[N+]([O-])c1ccccc1/C=N/n1c(COc2ccccc2)n[nH]c1=S,17.8%
5,O=C(Nc1ccc2c(c1)OCCO2)C1CCCN(c2ncccn2)C1 (stereo unspecified),67.2% (active)
6,CCOC(=O)c1sc(NC(=O)c2sc(C)nc2C)nc1C,-39.5%
7,CCOCCCNC(=O)C(NC(=O)CNC(=O)c1ccccc1)c1ccc(OC)cc1 (stereo unspecified),-12.7%
8,Cc1c(Cl)c([N+](=O)[O-])nn1CC(=O)NCCCN1CCOCC1,55.9% (active)
9,S=C(NCc1ccco1)Nc1ccc2c(c1)OCCO2,2.21%
10,COc1cccc(OC)c1C(=O)Nc1ccc(Cc2ccncc2)cc1,-17.4%
11,CC(=O)c1cccc(NC(=S)N2CCN(S(C)(=O)=O)CC2)c1,-22.1%
12,C=CCNc1nc(N)c(C(=C(C#N)C#N)c2ccccc2)s1,17.7%
13,CCOC(=O)[C@]12CCC=C1N(Cc1ccccc1)C(=O)[C@H](CC(=O)N1CCCC1)C2,15.9%
14,CCOC(=O)/C(=N\Nc1cc(Cl)ccc1Cl)N1CCN(C)CC1,-34.9%
15,N#Cc1ccc(-c2ccc(F)cc2)nc1Sc1ccccc1,-0.84%
16,OC[C@@H]1CN(Cc2cccs2)C[C@H](n2cnc3c(NC4CCCC4)ncnc32)O1,3.36%
17,COC(=O)CCCCC1=CCC2C(=O)C=C(O)C2C1 (stereo unspecified),-0.75%
18,CC(C)[C@H](NC(=O)c1ccccc1F)C(=O)Nc1cccc(S(=O)(=O)N2CCOCC2)c1,12.8%
19,COc1ccc(-c2cc(C(=O)NCCCN3CCCC3=O)c3ccccc3n2)cc1OC,-9.51%
20,COc1ccc(N(C(=O)c2snc(C(N)=O)c2N)C(C(=O)NC2CCCC2)c2ccc(C)o2)c(OC)c1 (stereo unspecified),22.4%
21,Cc1cccc(OCC(=O)NCC(=O)N/N=C/c2ccc(N(C)C)cc2)c1,-4.48%
22,Cc1cccc2sc(N(CCCN(C)C)C(=O)CCS(=O)(=O)c3ccccc3)nc12,61.9% (active)
23,COc1ccc(Cl)cc1S(=O)(=O)N1CCC(O)(c2ccc(Cl)cc2)CC1,-6.82%

row,Compound,inhibition
1,COc1ccc(C(=O)NC(C)CCc2ccccc2)c(OC)c1 (stereo unspecified),-8.93%
2,N/C(Cc1ccc([N+](=O)[O-])cc1)=N\OC(=O)COc1ccc2ccccc2c1,-1.78%
3,CCC(C)NC(=O)CN(C1CCCCC1)S(C)(=O)=O (stereo unspecified),5.8%
4,O=C(Nc1ccc(N2CCOCC2)cc1)c1cccc2c(-c3ccc(F)c(F)c3)coc12,-28%
5,Cc1cc(NC(=O)CSc2nnnn2-c2ccc(F)cc2)no1,-11.5%
6,CN(C(=O)c1cccc(OC2CCN(S(=O)(=O)N(C)C)CC2)c1)C1CCOC1 (stereo unspecified),-26.3%
7,Cc1noc(C)c1-c1nc(CSc2ccc(Cl)cc2)no1,-29%
8,COc1cccc(/C=N/Nc2cc(C)nc(-c3ccccc3O)n2)c1O,59% (active)
9,C=CCc1ccccc1OCC(O)CN1CCN(CCO)CC1 (stereo unspecified),-11.8%
10,Cc1ccc(NC(=O)N2CCC(c3nc4c(nnn4Cc4c(F)cccc4Cl)c(=O)[nH]3)CC2)cc1,19.1%
11,COc1ccc(NC(=O)CCNC(=O)Cn2cnc3sc4c(c3c2=O)CCCC4)cc1OC,-3.89%
12,O=C(NC1CC1)c1cccc(Br)c1,84.3% (active)
13,COc1cccc(NC(=O)Cn2c3ccc(F)cc3c3nc4n(c(=O)c32)CCS4)c1,7%
14,CC(NC(=O)CN1CCN(Cc2ccc(Cl)cc2)C1=O)c1ccc2c(c1)OCCO2 (stereo unspecified),13.5%
15,COC(=O)c1c(-c2ccc(C)cc2)csc1N,-2.01%
16,CCOc1cc(/C=N/NC(=O)OC)ccc1OCCSc1ccc(Cl)cc1,10.4%
17,Cc1noc(C)c1S(=O)(=O)N(CC(=O)Nc1ccc2c(c1)OCCO2)c1ccc(C(C)C)cc1,35.5%
18,CC(NC(=O)Nc1ccccc1)C(c1cccs1)N1CCN(c2ccccc2)CC1 (stereo unspecified),1.76%
19,O=C(Nc1ccn(Cc2ccccc2F)n1)c1ccc(COc2ccc(Cl)cc2Cl)o1,33.4%
20,Cc1ccc(S(=O)(=O)N2CCN(C(=O)c3ccccc3-c3nc4ccccc4s3)CC2)c(C)c1,-40.8%
21,CCc1ccccc1OCC(=O)Nc1ccc(C)c(S(=O)(=O)N2CCCCCC2)c1,12.8%
22,Cc1ccc(CCN2CC(C(=O)O)CC2=O)cc1 (stereo unspecified),-5.87%
